Most compounds without a hit are left out; they make up all but 1.1% or so of the library.
HSV replic up: increases HSV replication in cells | HSV replication augmentation in cells, fold increase | 220,000 compounds, 0.005% hits | maximum fold increase; in the data active means maximum fold increase above about 1.5; inconclusive means no clear call, values can overlap the other calls; tested in PC3 cells
Insulin prom up: MIN6 insulin promoter up-regulation; MIN6 insulin promoter-GFP reporter, high-content imaging; hits give high values; z-score at 5 µM; 190,000 compounds, 0.3% hits; AID 1625;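 active means z-score above 3 at 5 µM with at least 500 cells counted in the well; inconclusive means wells under 500 cells, flagged as cytotoxic or low count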
Efa HMGR inh: inhibitors of class II HMG-CoA reductase from Enterococcus faecalis. purified E. faecalis HMGR, NADPH absorbance 340 nm kinetic. inhibition, % at 10 µM. 190,000 compounds, 0.41% hits;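 active means inhibition above a set limit, the median over all tested compounds plus 3 SD, cut at about 9.5% in these data; inconclusive means no clear call, values can overlap the other calls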;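 further: enzyme runs in reverse so mevalonate oxidation gives rising NADPH absorbance; 0% = complete reaction with DMSO and 100% = background rate lacking mevalonate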
Insulin prom inh: TRM-6 insulin promoter activity inhibition. AID 1273. TRM-6 cells (human fetal islet line), insulin promoter-eGFP reporter, imaging; reporter expression induced with tamoxifen. inhibition, % at 2 µM. 130,000 compounds, 0.9% hits;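 active means inhibition above the mean plus 3 SD, with well images judged a real hit on visual review, cut at about 60% in these data, passing the limit was not always enough; inconclusive means inhibition over the cutoff but images rejected on review; inactive means inhibition not above the cutoff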
* marks the source's active call; other numbers are inactive results; i = inactive; u = inconclusive; x = not tested or not shown.

SMILES | HSV replic up | Insulin prom up | Efa HMGR inh | Insulin prom inh
O=C(CNC(=S)N(Cc1ccccc1F)C1CCCCC1)NCCN1CCOCC1 | i | 0.64 | -5.0 | -6.7
O=C(CCC(=O)c1cccs1)NCc1ccc(Cl)cc1 | i | 0.69 | -7.3 | 70.0*
O=C(Nc1ccccc1N1CCOCC1)c1cccnc1 | i | -0.01 | 10.1* | -8.3
COc1ccccc1Nc1nnc(SCC(=O)Nc2nc(-c3ccc(F)cc3)cs2)s1 | i | 0.36 | -1.4 | x
COC(=O)c1cc(=O)n(-c2ccc(F)cc2)c(=Nc2ccc(F)cc2)s1 | i | -0.71 | 11.2* | -55.0
Nc1nnc(-c2ccc(Cl)c([N+](=O)[O-])c2)s1 | i | 0.04 | 0.6 | x
COc1ccc(NC(=S)Nc2ccccc2SC)c(OC)c1 | i | -0.02 | 1.1 | x
Cc1ccc(C(=O)NC(=O)OCCn2c(C)cnc2[N+](=O)[O-])cc1 | i | 0.3 | -2.7 | -13.3
O=C(COc1ccc(Br)cc1)N/N=C1\SCC(=O)N1c1ccc(F)cc1 | i | 0.1 | -8.4 | 92.9*
O=C(NC1CCCC1)C(c1ccncc1)N(C(=O)Cc1cccs1)c1ccccc1 (centres undefined) | i | 0.77 | 10.4* | x
O=C(Cn1[nH]c(=O)c2ccccc2c1=O)NNC(=O)c1ccccc1 | i | x | -1.2 | 15.0
Cc1ccc(NC(=O)/C=C/c2ccc([N+](=O)[O-])s2)cc1 | i | 16.6* | -3.6 | -270.4
CC(C)C(C(=O)O)N1C(=O)/C(=C/C=C/c2ccco2)SC1=S (centres undefined) | u | 0.65 | 11.2* | 40.0
CCC(C)(NC(=O)CNC(C)=O)C(=O)NC1CCCCC1 (centres undefined) | i | -1.81 | x | 69.0*
Cc1csc(=N)n1-c1ccc(Cl)cc1 | i | 0.33 | -5.3 | 90.9*
COc1ccc(C2=[N+](C)CCn3cccc32)c(OC)c1 | i | -1.57 | 0.1 | -8.3
N#CC1(c2ccccc2)CCC(=O)N1Cc1ccccc1 (centres undefined) | i | -0.34 | x | x
O=C(Nc1cccnc1)c1cccc(S(=O)(=O)N2CCCCC2)c1 | i | 0.02 | 12.5* | x
COC(=O)C1=C(C)N=C2SC(C#N)=C(N)N2C1c1ccc(OC)cc1 (centres undefined) | i | -0.68 | -2.9 | x
C[C@@H]1C=C(C(=O)N2CCOCC2)O[C@H](OCc2ccc(CO)cc2)C1 | i | -0.34 | -2.7 | x
O=C(/C=C/c1cccc([N+](=O)[O-])c1)n1cnc2ccccc21 | i | 0.16 | -3.4 | -46.7
CCCOc1ccc(/C=N/Nc2ccccc2[N+](=O)[O-])c(OCCC)c1 | i | 0.8 | -5.1 | 83.9*
CC(C)(C)c1ccc(C(CC(=O)O)NC(=O)c2ccccc2F)cc1 (centres undefined) | i | -0.01 | -7.3 | x
CCCNc1nc(N2CCCC2)nc(N2CCCC2)n1 | i | x | -2.6 | 83.3*
Cc1ccc(C(=O)CSc2nnnn2Cc2ccccc2)cc1C | i | -0.21 | x | x
SMILES | HSV replic up | Insulin prom up | Efa HMGR inh | Insulin prom inh
Cc1ccc(C)c(NC(=O)/C(C#N)=C/c2ccc(Sc3nncn3C)c([N+](=O)[O-])c2)c1 | i | -0.03 | -1.0 | -13.3
Cc1nc2ncnn2c(N2CCCC(C(=O)Nc3ccccc3Br)C2)c1C (centres undefined) | i | 0.75 | 1.6 | 15.4
COc1ccc(/C=N/OCC(=O)N=Nc2c(O)[nH]c3ccc(Br)cc23)cc1 | i | x | -2.9 | 80.0*
Cc1cc(C)c2nc(NNC(=O)c3cc(-c4cccs4)nc4ccccc34)sc2c1 | x | 3.73* | -5.2 | u
CCC(C)N(CC(=O)Nc1cccc(C)c1C)C(=O)CCl (centres undefined) | i | 0.22 | -4.7 | 100.0*
CCNC(=O)N1CCOCC1 | i | -0.25 | 1.1 | 85.7*
O=C(N/N=C/c1cc([N+](=O)[O-])c(N2CCOCC2)cc1N1CCOCC1)c1cccnc1 | i | -1.42 | -5.8 | 68.8*
COc1ccc(C(=O)NN2CCCCC2)cc1OC | i | -0.39 | 1.0 | -10.7
O=C(NCCN1CCN(c2ccccc2)CC1)c1ccc2c(c1)[nH]c(=S)n1c3ccccc3nc21 | i | -0.1 | 9.6* | -85.7
O=C(Nc1ccc(-c2cn3ccccc3n2)cc1)c1ccco1 | i | -0.03 | 0.8 | -53.9
O=C1c2ccccc2NC(c2ccc(Cl)cc2Cl)N1Cc1ccccc1 (centres undefined) | i | 0.27 | -0.1 | -39.1
CC1(C)Cc2c(sc3nc(-c4ccccc4)oc(=O)c23)CO1 | i | 0.15 | -5.2 | 25.0
COc1ccccc1Cn1c(=O)c2ccccc2n2c(Sc3ncnc4sccc34)nnc12 | i | 0.02 | -4.2 | 78.6*
CC(C)OP(=O)(OC(C)C)C(C)NC(=O)Cc1ccccc1 (centres undefined) | i | -1.22 | -7.4 | 81.8*

Bioassay records from PubChem BioAssay.
